# Sampled rows, rich in hits. Any-hit rate of the full collection: about 5.8%.
# 12-LOX inh = Primary qHTS assay for inhibitors of human arachidonate 12S-lipoxygenase (ALOX12): Round 2; Potency, µM (series often up to 108 µM), for inactives: at the top dose activity change, negative = inhibition, usual class: inhibitors; actives 1.1% (n = 580,000); purified 12hLO, xylenol orange hydroperoxide absorbance; AID 1671190, 2021; also: % is scaled to controls: 0 for no effect and ±100 for the full control effect
# Target sequence (P18054 whole entry, looked up): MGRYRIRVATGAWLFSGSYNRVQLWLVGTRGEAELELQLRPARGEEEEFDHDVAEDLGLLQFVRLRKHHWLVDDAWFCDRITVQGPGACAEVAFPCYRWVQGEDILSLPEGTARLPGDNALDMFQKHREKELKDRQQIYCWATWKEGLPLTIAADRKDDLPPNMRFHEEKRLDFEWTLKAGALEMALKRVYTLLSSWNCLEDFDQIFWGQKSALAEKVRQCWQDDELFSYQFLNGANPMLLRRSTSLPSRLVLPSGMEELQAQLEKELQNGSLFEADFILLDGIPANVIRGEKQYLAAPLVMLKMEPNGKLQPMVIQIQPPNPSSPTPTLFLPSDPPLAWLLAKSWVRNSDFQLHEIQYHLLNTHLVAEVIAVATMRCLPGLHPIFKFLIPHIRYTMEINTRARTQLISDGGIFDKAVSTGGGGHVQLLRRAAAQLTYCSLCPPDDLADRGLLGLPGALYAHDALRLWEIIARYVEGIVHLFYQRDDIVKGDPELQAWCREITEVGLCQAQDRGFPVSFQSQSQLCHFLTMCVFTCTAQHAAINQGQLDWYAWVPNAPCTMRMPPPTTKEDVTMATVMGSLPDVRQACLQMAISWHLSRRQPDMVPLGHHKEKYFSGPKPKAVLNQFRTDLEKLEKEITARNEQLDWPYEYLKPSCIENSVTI
#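 Hydroperoxide product was detected by ferrous iron/xylenol orange as the 573 to 405 nm absorbance ratio. Arachidonic acid at 40 uM (final) was turned over for 30 min at room temperature by 150 nM human 12hLO, pH 7.0 Hepes buffer, after 15 min compound preincubation.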
# KB-3-1 tox = qHTS assay for MDR1-selective chemotherapeutics: Primary screen using the parental adenocarcinoma cell KB-3-1 | KB-3-1 viability, CellTiter-Glo ATP luminescence, 72 h | Potency, µM (top dose mostly 46.1 µM), hits mostly cytotoxic | actives 1.4% (n = 400,000) | AID 1347075, 2019; also: % is scaled to controls: 0 for no effect and ±100 for the full control effect; nearly all actives have a fitted effect of over 60% in size
#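 KB-3-1 parental drug-naive adenocarcinoma cells in DMEM/10% FBS, incubated 72 h at 37 C with pin-transferred compounds across a concentration series. Viability by CellTiter-Glo luminescence; concentration-response curves fitted after normalization.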
# SW480 rerep = A quantitative high throughput screen for small molecules that induce DNA re-replication in SW480 colon adenocarcinoma cells. SW480 DNA re-replication, Hoechst DNA content imaging, 48 h. Potency, µM (titrated, usually from 46.1 µM), inactives show at the top dose re-replication activation, actives largely listed as activators. actives 1.8% (n = 340,000); also: % of control where 0% means no effect; nearly all actives have a fitted effect of over 55% in size
#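 Quantitative HTS format with DMSO vehicle controls; 48 hr drug incubation at 37 C, then 40 min Hoechst staining and scanning imager measurement at 405 nm excitation.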
# KB-V1 MDR tox = qHTS assay for MDR1-selective chemotherapeutics: Primary screen using the drug-selected MDR subline cells KB-V1 | KB-V1 MDR cells viability, CellTiter-Glo, 72 h | Potency, µM (doses to about 46.1 µM), actives largely listed as cytotoxic | actives 3.4% (n = 400,000); also: % is scaled to controls: 0 for no effect and ±100 for the full control effect; nearly all actives have a fitted effect of over 60% in size
#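 Readout: CellTiter-Glo luminescence, 10 min after addition. Cells: KB-V1 MDR subline, 72 h at 37 degrees C with compound. Analysis: corrected, normalized data fitted to concentration-effect curves.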
# MCF10A rereplic = A quantitative high throughput screen for small molecules that induce DNA re-replication in MCF 10a normal breast cells. MCF 10A DNA re-replication, Hoechst nuclear intensity, 48 h. Potency, µM (series often up to 46.1 µM), without a hit: at the highest dose activity, positive = re-replication, most hits filed as activators. actives 2.9% (n = 350,000). AID 624296, 2012; also: % of control where 0% means no effect; nearly all actives have a fitted effect of over 50% in size
# PINK1 expr mod = A Quantitative High throughput Screen to Identify Chemical Modulators of PINK1 Expression | actives 0.2% (n = 410,000) | Potency, µM (titrated, usually from 76.6 µM), for the others: at the highest dose activation (PINK1 increase), most hits filed as activators | PINK1 immunofluorescence, high-content cytometry, 24 h; active = well fitted activation curve with a large enough effect; inconclusive = small, poorly fitted or top-dose-only effect; cell line not stated here; also: % of control where 0% means no effect; nearly all actives have a fitted effect of over 65% in size
#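 A stable cell line was treated with compounds at 5 concentrations for 24 hours, with CCCP as control. PINK1 levels and mitochondrial localization were measured by immunofluorescence with mitochondrial, cell and nuclear markers after fixation, read by laser-scanning cytometry.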
# An asterisk follows results filed as active; i = inactive; ? = inconclusive; / = no result shown; [ ] = another dose, or the depositor's remark. Unless noted, calls follow the shape of the dose curve; as a rule, active = well fitted curve in the direction sought with a large enough effect; inconclusive = small, poorly fitted or top-dose-only effect, or another doubt; inactive = no such curve, though single readings can be large; an effect the other way counts as inactive or inconclusive. Potency is read from the fitted curve at half-maximal effect.
SMILES,12-LOX inh,KB-3-1 tox,SW480 rerep,KB-V1 MDR tox,MCF10A rereplic,PINK1 expr mod
COC(=O)[C@@]12C[C@@H](CC(=O)NCc3ccccc3)C(=O)N(Cc3ccco3)C1=CCC(C)(C)C2,2%,i,/,?,/,/
Cc1ccc(/C=N/NC(=O)c2c(C)nc3ccc(Br)cn23)cc1,-5%,1.5µM*,1.5µM*,1.3µM*,?,6%
Brc1ccc(-c2csc3ncnc(Sc4nnc(C5CC5)o4)c23)cc1,10%,/,/,/,/,/
O=C1CC(c2ccccc2O)Cc2nc(N3CCN(c4cccc(Cl)c4)CC3)ncc21 (centres undefined),-21%,/,/,/,/,/
CS(=O)(=O)NNC(=O)c1cc2cc3ccccc3nc2s1,-1%,i,-5%,i,-3%,-2%
CN(CC(=O)Nc1cccc(F)c1)C(=O)c1ccccc1OCCOc1ccccc1,-11%,i,0%,?,7%,0%
COc1ccc(CCNC(=O)COC(=O)Cn2cnc3ccccc32)cc1OC,-6%,i,4%,i,-6%,1%
Cc1nc2ccc(S(=O)(=O)N(CC(=O)N3CCN(C)CC3)Cc3ccccc3)cc2s1,-6%,/,/,/,/,/
CN(C)c1ccc(/C=N/OC(=O)Nc2ccccc2Cl)cc1,42%,23µM*,-1%,?,1%,4%
CCc1ccc(NC(=O)N2CC=C(c3c[nH]c4ccccc34)CC2)cc1,-5%,/,/,/,/,0%
CCc1nc(N2CCCC(C)C2)c2oc3ccccc3c2n1 (centres undefined),0%,?,20%,5.2µM*,?,?
CCC(C)[C@H](NC(=O)Nc1cc(OC)cc(OC)c1)C(=O)O (some centres undefined),-1%,/,/,/,/,/
CCCC[n+]1c(C)ccc2ccccc21,/,?,/,i,/,/
Cc1ccc(NC(=O)CN2CCCN(S(=O)(=O)c3ccc(Br)s3)CC2)cc1,-26%,i,4%,4.6µM*,24%,3%
COc1nc(OC)nc(N2CCC(C(=O)NCc3cccs3)CC2)n1,2%,i,-16%,18µM*,-2%,1%
COc1ccccc1-c1n[nH]c(=S)n1Cc1ccccc1,28µM*,i,-3%,i,?,-1%
CCOC(=O)c1cnc(SCc2nc(N)nc(Nc3ccc(F)cc3)n2)nc1N,-30%,?,?,?,3.7µM*,1%[38.3 µM]
CC(C)N1CCN(Cc2ccc(OCc3ccccc3)cc2)CC1CCO (centres undefined),0%,i,?,?,9%,-2%
CCOc1ccc(-c2cc(C(=O)N3CCOCC3)c3ccccc3n2)cc1,6%,/,/,/,/,/
COCCn1cnc2c1c(=O)n(CC(=O)Nc1ccc3c(c1)OCCO3)c(=O)n2CC(C)C,4%,/,/,/,/,/
COc1ccc(C(=O)Nc2ccccc2C(=O)N2CCOCC2)cc1OC,-4%,i,-2%,i,-1%,2%
Cc1nc(NCC2CCCO2)c(C#N)c2c1CCCC2 (centres undefined),39%,/,/,/,/,/
O=c1oc2ccccc2cc1-c1cn2cc(Cc3ccc(F)cc3)sc2n1,-5%,0.58µM*,/,i,/,11%
COCC(C)n1c(C)cc(C(=O)Cn2cnc3scc(-c4ccc(C)cc4)c3c2=O)c1C (centres undefined),1%,/,/,/,/,/
COC(=O)c1ccc(-n2c(C)cc(C(=O)CSc3ccc(NC(C)=O)cc3)c2C)cc1,-16%,i,-4%,?,?,1%
SMILES,12-LOX inh,KB-3-1 tox,SW480 rerep,KB-V1 MDR tox,MCF10A rereplic,PINK1 expr mod
CC(C)c1ccc2c(c1)[C@H]1OCC[C@H]1[C@@H](c1cccs1)N2,4%,6.5µM*,9.2µM*,2.3µM*,7.3µM*,3%
COc1ccc(-c2cc(C(=O)N(C)C)c3ccccc3n2)cc1,1%,/,/,/,/,/
Cc1cccc(NC(=O)CCc2ncc(-c3ccc(F)cc3)o2)c1,-4%,/,/,/,/,/
O=C(Nc1ccccc1Cl)C1CCN(Cc2cnn(-c3ccccc3)c2-n2cccc2)CC1,-6%,18µM*,13%,23µM*,?,-4%
O=C(NNC(=O)c1cccnc1SCc1cccc([N+](=O)[O-])c1)c1ccc(F)cc1,-8%,?,2%,16µM*,10%,0%
O=c1ccc2ccc(O[C@@H]3O[C@H](CO)[C@@H](O)[C@H](O)[C@H]3O)c(O)c2o1,?,i,-53%,?,7%,3%
Cc1cccc(CNc2ccnc(-c3cccc(NS(C)(=O)=O)c3)n2)c1,?,/,/,/,/,2%
COC(=O)[C@@]12C[C@@H](CC(=O)NCc3cccc4ccccc34)C(=O)N(Cc3ccco3)C1=CCC(C)(C)C2,?,i,/,21µM*,/,/
CCn1c(COc2ccccc2C)nnc1SCC(=O)Nc1ccc2c(c1)OCCO2,5%,i,-9%,4.6µM*,?,?
O=C(Nc1cccc(-c2nnc(-c3ccccc3)o2)c1)C1CC1,-14%,i,0%,10µM*,-4%,1%
CN1C(=O)c2ccccc2NC1c1cc2ccccc2[nH]c1=O (centres undefined),7.1µM*,/,/,/,/,/
CCn1c(SCC(=O)Nc2ccc3c(c2)OCO3)nnc1-c1cnccn1,3%,i,-11%,21µM*,-1%,-3%
